This is a sample that favours compounds with a hit; in the whole collection about 6% have one here.
D1 potentiator: potentiators of human D1 dopamine receptor | P21728 | HEK293 TREx D1 cells, calcium flux, dopamine EC20 potentiation | potentiation, % at 10 µM | 360,000 tested, 0.036% active | AID 504651; in the data active means potentiation above about 30%; further: 0% is about no effect
D3 ag: activates the human D3 dopamine receptor. max activation, %. AID 652048. D3R DiscoveRx beta-arrestin cells, luminescence, 90 min. 410,000 tested, 0.58% active; in the data active means max activation above about 30%; further: 0% is about no effect
Target sequence (P35462 whole entry, looked up): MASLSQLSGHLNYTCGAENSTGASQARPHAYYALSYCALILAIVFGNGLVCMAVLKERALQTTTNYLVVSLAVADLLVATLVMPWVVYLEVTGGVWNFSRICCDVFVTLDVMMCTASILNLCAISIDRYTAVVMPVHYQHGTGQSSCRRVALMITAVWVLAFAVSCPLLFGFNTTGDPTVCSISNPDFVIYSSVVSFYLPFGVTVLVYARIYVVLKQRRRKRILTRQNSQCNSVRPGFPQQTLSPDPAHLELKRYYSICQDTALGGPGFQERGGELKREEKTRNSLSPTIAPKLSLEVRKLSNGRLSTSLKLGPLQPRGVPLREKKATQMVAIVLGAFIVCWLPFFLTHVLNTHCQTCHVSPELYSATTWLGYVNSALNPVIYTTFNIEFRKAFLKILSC
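Agonist-mode cell screen: cells plated at 1500/well and incubated overnight at 37 °C, then exposed to library compounds for 90 min at 37 °C. Detection reagent was added for 30–60 min at room temperature, and luminescence was read.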
D3 antag: D3 dopamine receptor (human) antagonism. P35462. D3R cells, DiscoveRx beta-arrestin luminescence, antagonist mode; hits give low values. max response, negative = inhibition, %. 360,000 tested, 2.5% active. AID 652054; in the data active means max response below about -50%; inconclusive means no clear call, values can overlap the other calls; further: on the % scale 0 is the no-effect control and ±100 the full control effect
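Cells expressing the human receptor were seeded at 1500 cells/well, incubated overnight at 37 degrees C in 5% CO2, then exposed to library compounds with dopamine controls for 90 minutes at 37 degrees C before luminescent detection.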
D1 antag: antagonists of human D1 dopamine receptor | activity change, negative = inhibition, % at 10 µM | HEK293 TREx D1 cells, calcium flux, dopamine EC80; hits give low values | AID 504652 | 360,000 tested, 3.2% active; in the data active means activity change below about -30%; further: on the % scale 0 is the no-effect control and ±100 the full control effect
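Inducible Hek293 Trex D1 cells (tetracycline, overnight, 30 C). Calcium dye 30–90 min RT. Antagonist mode: EC80 dopamine added after 180 s compound read.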
Chronic BCR inh: inhibitors of chronic active B-cell receptor signaling. Potency, µM (top dose mostly 46.1 µM), for inactives: at the highest dose activity change, negative = inhibition, usual class: inhibitors. 340,000 tested, 0.05% active. ABC-DLBCL IkBa-CBG/CBR reporter, luminescence ratio, 4 h; active means well fitted inhibition curve with a large enough effect in the signal ratio, with a control signal flat, not every such curve was filed as active; inconclusive means small, poorly fitted or top-dose-only effect, or effect the other way, or a change in a side signal; the % refers to the signal ratio;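 further: potency means the concentration at half of the fitted maximal effect; plate controls were basal doxycycline-induced cells for no effect and cells given 10 µM MG132 for full effect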
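Doxycycline induced both beetle luciferases in TMD8 lymphoma cells; IKK-driven degradation limits the IkappaBalpha-fused green signal, while red luminescence normalises for cell number and nonspecific effects. Compounds tested up to 46 uM, 4 hrs.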
D1 agonist: activates the human D1 dopamine receptor; P21728; HEK293 T-REx D1 cells, calcium flux, agonist mode; activation, % at 2 µM; 360,000 tested, 1% active; AID 504660; in the data active means activation above about 30%; further: 0% is about no effect
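Inducible HEK293 T-REx D1 cells, force-coupled to calcium signalling, were plated at 4000 cells/well with tetracycline and held overnight at 30 C. After no-wash calcium dye loading, compound-evoked calcium rise over 180 s flagged agonists.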
An asterisk follows results filed as active; ? = inconclusive; . = no result given; ! = a repeat was not active.

SMILES	D1 potentiator	D3 ag	D3 antag	D1 antag	Chronic BCR inh	D1 agonist
OCc1ccccc1-c1ccc2nccn2c1	.	0.0	7.0	.	.	.
CCc1nn(CC(=O)NCCCN2CCOCC2)c(=O)c2cc3cc(F)ccc3n12	-12.5	-7.5	10.6	-73.7*	5.4%	-0.4
CN1CCc2c(sc3c2C(=O)NC(c2ccccc2)N3)C1 (configuration not stated)	-1.6	-24.3	-3.9	23.1	1.9%	10.9
OCCC1CN(Cc2cc3c(cc2Cl)OCO3)CCN1C1CCCC1 (configuration not stated)	-6.5	-13.8	-53.5*	-4.9	-23.2%	1.8
CN1CCN(c2cc(-c3cccc(C(=O)O)c3)nc3ccnn23)CC1	.	1.3	4.4	.	.	.
O=C1[C@@H](Oc2ccccc2)[C@@H](c2ccncc2)N1c1ccncc1	.	-10.0	-9.8	.	-0.1%	.
COc1cc(Nc2ncc3c(n2)CCN(Cc2ccc(OC(C)C)c(OC)c2)C3)cc(OC)c1	1.4	-6.0	.	3.3	.	-0.1
O=C(CN1CCC(C(=O)c2ccc(F)cc2)CC1)NCc1ccccc1F	-10.2	-24.8	-79.3*	-9.5	6.0%	6.4
Cc1cc2c(s1)c1cnn(Cc3ccc(C(F)(F)F)cc3F)c(=O)c1n2C	2.3	.	.	-4.2	.	3.5
CCN(CC)CCOC(c1ccccc1)c1ccc(C)cc1 (configuration not stated)	-9.7	-7.1	-28.4	8.2	-4.8%	15.2
Cc1cccc(C(=O)NC2(C(F)(F)F)N=C(c3ccccc3)N(C3CCCCC3)C2=O)c1 (configuration not stated)	-0.5	-3.6	.	-7.1	.	0.6
Cn1c(SCC(=O)NCc2ccco2)nnc1-c1ccccc1	-8.5	-3.9	?	-53.3*	-12.3%	0.6
Nc1c(-c2nc(-c3ccc4c(c3)OCO4)cs2)c2ccccn2c1C(=O)c1ccccc1	0.7	1.4	.	-40.9*	.	0.2
CC(C)(C)c1ccc(OCCSc2nc(-c3cccs3)nc3cc(=O)[nH]n23)cc1	0.5	37.1*	.	2.1	.	1.6
COc1cc(OC)cc(C(=O)Nc2ccc(-c3nc4cc(C(C)C)ccc4o3)cc2)c1	-0.7	5.4	.	-2.7	.	7.2
Cc1ccccc1C1C(C#N)=C2N=C(N)c3c(sc4c3CCCCC4)N2C2=C1C(=O)CCC2 (configuration not stated)	-2.5	-6.8	-75.8*	-41.9*	13.1%	1.7
CCC(C)NCCOCCOc1ccc(C)cc1Br (configuration not stated)	-7.5	-12.8	-70.4*	7.2	-7.0%	15.0
CN1/C(=C\C=C2/C(=O)Oc3ccccc3C2=O)C(C)(C)c2ccccc21	20.4	-2.6	9.6	89.1	?	544.8*
COc1cccc(CN2C(=NC(=O)C3CCCO3)SC3CS(=O)(=O)CC32)c1 (configuration not stated)	.	2.1	5.1	.	.	.
O=C(c1ccc(F)cc1)C1CCN(Cc2ccccc2F)CC1	.	-5.1	-112.2*	.	.	.
CCOC(=O)c1cccc(NC(=O)CCc2nc(-c3ccccc3F)no2)c1	-2.1	-0.5	10.1	0.8	?	10.4
CNc1ccccc1C(=O)OCC(=O)N1CCc2ccccc2C1	.	1.1	-14.1	.	.	.
Clc1cc(Br)ccc1OCCCNCc1ccccc1	-6.2	-10.7	-88.1*	6.1	0.0%	55.3*
S=c1[nH]c(-c2ccc(Br)cc2)cn1CCc1ccccc1	-6.5	5.2	25.1	-90.3*	?	3.8
COc1ccc(OC)c(NC(=O)C2(C)CCN2C(=O)Cc2ccc(Cl)cc2Cl)c1 (configuration not stated)	.	5.7	20.6	.	.	.
SMILES	D1 potentiator	D3 ag	D3 antag	D1 antag	Chronic BCR inh	D1 agonist
Cc1nc(-c2ccc(S(=O)(=O)NCc3ccc(F)cc3)cc2)co1	-1.7	1.5	.	-55.8*	.	1.1
Cc1ccc(S(=O)(=O)N/N=C\c2cc([N+](=O)[O-])ccc2Cl)cc1	-2.6	-13.0	-63.4*	-4.5	?	3.5
Cc1ccc2cc(CN(C)C(=O)c3cccc(Cl)c3)c(=O)[nH]c2c1	-1.1	4.7	.	0.9	.	0.8
CCCOc1ccc(C(=O)c2nc3c(n2O)CCCC3)cc1	-5.2	1.6	-9.0	-31.5*	?	5.5
C=CCn1c(SCC(=O)NCCO)nc2sc(C)c(C)c2c1=O	-0.5	5.7	0.7	10.3	?	1.0
CCc1ccc2nc(N3CCN(C)CC3)c(C#N)cc2c1	-9.0	0.8	-67.9*	-22.5	?	0.9
CC(C)Oc1cccc(C2CC(=O)Nc3cc4c(cc32)OCO4)c1 (configuration not stated)	-1.1	-1.5	.	-32.3*	.	67.9*
Cc1[nH]c2ccccc2c1/C=N/NC(=O)c1cc(-c2ccncc2)nc2ccccc12	-17.1	8.2	-7.8	-42.6*	?	1.4
Cc1ccc(C(=O)NNC(=S)NC(=O)c2ccccc2)cc1	.	-6.0	-20.8	.	.	.
COc1ccc(-c2cc(C(F)(F)F)c3c(N)c(C(=O)NCCSC)sc3n2)cc1	5.2	6.7	28.5	3.5	?	31.1*
CCCCc1nn(-c2cc(Cl)ccc2OC)c2c1C(=O)CC(C)(C)C2	-4.2	0.9	-5.5	13.4	0.0%	6.3
CCOc1ccc(CNC(=O)Cn2nc(C)c3nn(-c4ccc(Cl)cc4)c(C)c3c2=O)cc1	1.8	8.7	.	6.0	.	0.2
CSCC[C@H](NC(=O)c1ccc(Cl)c([N+](=O)[O-])c1)c1nc2ccccc2[nH]1	-6.4	-29.7	-94.7*	-29.4	?	6.2
COc1ccc(/C=C/C(=O)c2ccccc2)cc1COc1ccc(F)cc1	-6.4	6.5	2.4	-32.5*	14.4%	16.7
CC(C)Nc1nc(Nc2ccc(C#N)cc2)c2sccc2n1	.	2.5	73.9	.	.	.
CCCCC(=O)Nc1cc(C)c(O)c(-c2nc3ncccc3o2)c1	-4.5	-9.6	.	-5.8	.	-0.9
O=C(COC(=O)C1C2CC3OC(=O)C1C3C2)Nc1ccc(Br)cc1 (configuration not stated)	.	-8.6	21.0	7.5	-12.8%	32.6*
COc1ccc(OC)c(NC(=O)COCc2cc(-c3ccc(F)cc3)on2)c1	5.8	5.3	.	2.2	.	-1.1
CC(=O)c1ccc(NC(=O)CCc2c(C)nc3cc(-c4ccc(Cl)cc4)nn3c2C)cc1	-5.0	-1.1	.	-18.0	.	5.7
